Data from PubChem BioAssay AID588596 (NMMLSC, 2011).
Potency and affinity values are given separately. Calls of active or inactive are those of the source. How the calls were made is not given here.

assay: V-ATPase regulators, yeast pH concentration series – S. cerevisiae, pHLuorin, cherry pick 1, dose response (AID 588596); conditions: S. cerevisiae pHLuorin vacuolar pH fluorescence; series mostly up to 33.1 µM

outcome, inactive:
O=C(N1CCCC1)C12CCC3CC(CC(C3)C1)C2
CCOC(=O)Cn1c(=O)c(-c2cc(Br)ccc2N)nc2ccccc21
O=C(CCSC1=NCCCN1)c1ccc(F)cc1
Cc1cccc(N=Cc2[nH]c3ccc(Br)c(Cl)c3c2O)c1
